Sampled rows, rich in hits. Any-hit rate of the full collection: about 21%.
Shiga inhibitor = inhibitors of Shiga toxin in Vero cells; Vero cells, Shiga toxin protein synthesis inhibition reporter; inhibition, % at 38.7 µM; 290,000 compounds, 9.2% hits; in the data active = inhibition mostly above about 28%, no sharp cut-off; inactive = mostly below about 43%; note: 0% is about no effect
Pf growth 48h = inhibits P. falciparum growth in the first generation, 48 h. P. falciparum luciferase growth in erythrocytes, 48 h. Potency, µM (top dose mostly 28.7 µM), for inactives: at the highest dose activity change, negative = inhibition, usual class: inhibitors. 310,000 compounds, 5.9% hits. AID 504832; note: potency is the fitted concentration of half-maximal effect; % is set by controls: 0 for no effect and ±100 for the full control effect
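Growth was read as firefly luciferase luminescence after a 48 h, 37 C, 5% CO2 exposure of compounds to reporter-bearing P. falciparum cultures (0.1% parasitemia, 2% hematocrit final) in Albumax-supplemented RPMI 1640.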
Pf growth 96h = inhibits malaria parasite growth, 96 h | AID 504834 | 320,000 compounds, 6.9% hits | P. falciparum luciferase reporter growth, 96 h | Potency, µM (series often up to 28.7 µM), without a hit: at the top dose activity change, negative = inhibition, most hits filed as inhibitors; note: potency is the fitted concentration of half-maximal effect; % is set by controls: 0 for no effect and ±100 for the full control effect
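Plates of compound plus infected erythrocytes (2% hematocrit, 0.05% parasitemia final) incubate 96 hours, 37 C, 5% CO2. Detection reagent added; reduced luminescence from the parasites' luciferase reporter flags inhibition.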
Sm TGR block = inhibitors of Schistosoma mansoni thioredoxin glutathione reductase | purified TGR, DTNB reduction, TNB absorbance 405 nm | Potency, µM (top dose mostly 114 µM), for the others: top-dose activity change, negative = inhibition, hits mostly inhibitors | 360,000 compounds, 3% hits | Q962Y6; note: potency is the fitted concentration of half-maximal effect; % is set by controls: 0 for no effect and ±100 for the full control effect; nearly all actives have a fitted effect of over 60% in size
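TGR 20 nM + NADPH 100 uM (dispensed conc.), cpd preinc 15 min RT; start with NADPH (500 uM addition) then DTNB (15 mM addition). Kinetic TNB absorbance, 405 nm filter. Four-parameter Hill fit across titration.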
CHX counter = counter-screen hit for Shiga toxin inhibitors, cycloheximide; cell reporter, cycloheximide protein synthesis inhibition counterscreen; max response, %; 300,000 compounds, 12% hits; AID 2314; in the data active = max response mostly above about 13%, no sharp cut-off; inactive = mostly below about 14%; note: read at 38.3 µM for the half of the compounds with a filed dose; 0% is about no effect
NS1 inh = influenza NS1 inhibition | Potency, µM (top dose mostly 46.1 µM), inactives show top-dose activity, positive = more growth | 270,000 compounds, 0.4% hits; calls by dose curve; note: potency is the fitted concentration of half-maximal effect; actives are rising curves; nearly all actives have a fitted effect of over 50% in size
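S. cerevisiae expressing influenza A NS1, grown in glucose, washed, then diluted 1:100 into pH 6.0 -URA galactose medium with 23 nl compound. Growth recovery read as OD600; NS1-free strain serves as control.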
Starred values were filed as active, the others as inactive; ? = inconclusive; / = no result shown. Unless noted, calls come from the whole dose curve; as a rule, active = well fitted curve in the direction sought with a large enough effect; inconclusive = small, poorly fitted or top-dose-only effect, or another doubt; inactive = no such curve, though single readings can be large; an effect the other way counts as inactive or inconclusive.

SMILES	Shiga inhibitor	Pf growth 48h	Pf growth 96h	Sm TGR block	CHX counter	NS1 inh
COc1ccccc1N1CCN(C(=O)CN(c2ccccc2OC)S(=O)(=O)c2ccccc2)CC1	11	?	1.3µM*	-5%	-1	-8%
CCc1ccc(OCC2c3cc(OC)c(OC)cc3CCN2C(=S)NCCOC)cc1 (centres undefined)	-14	?	10µM*	7%	-2	5%
O=C(Nc1ccc2c(c1)OCO2)c1n[nH]c(=O)c2ccccc12	57*	49%	71%	1%	18*	0%
Cc1ccc(CNC(=O)c2ccc(N3CCC4(CC3)CC(c3ccccc3)=NO4)c(NC(=O)c3ccc(Br)cc3)c2)cc1	18	?	?	-1%	4	24%
O=C(Nc1ccccc1)N1CCC(C(=O)N(Cc2ccco2)Cc2cccs2)CC1	12	?	1.7µM*	0%	5	-8%
O=C(CCc1ccc(S(=O)(=O)N2CCOCC2)cc1)N/N=C/c1cccc(O)c1	17	?	15µM*	-7%	8	-9%
COC(=O)c1cc2occc2n1Cc1c(F)cccc1Cl	5	1%	2.6µM*	-3%	1	-26%
COc1cc(OC)cc(C(=O)Nc2ccc3nc4n(c(=O)c3c2)CCCC4)c1	70*	?	14%	-14%	27*	-1%
CS(=O)(=O)N1N=C(c2ccco2)CC1c1ccccc1 (centres undefined)	-2	42%	-21%	?	-2	1%
c1ccc(-c2cn3c(n2)-c2ccccc2C3)cc1	45*	97%	163%	-1%	26*	-28%
CCCC(=O)C1=C(O)C(C(=O)OC)C(C)(C)CC1=Nc1ccc(C)cc1 (centres undefined)	-2	5.2µM*	19%	14%	1	-3%
Cc1cc2nc(-c3cccc(NC(=O)COc4ccc(Cl)c(C)c4)c3)oc2cc1C	/	/	/	12%	/	/
C/C(=N\OC(=O)NC(C)C)c1sc(-c2ccccc2)nc1C	52	41%	24%	0%	26*	-145%
COc1ccc2c(c1)NC(c1cc(Cl)cc(Cl)c1O)c1cccn1-2 (centres undefined)	-2	8%	?	-23%	-3	3%
O=C(CCN1C(=O)/C(=C/c2ccccc2F)SC1=S)N[C@@H](CO)Cc1ccccc1	-3	13%	?	-34%	-2	-12%
CCOC(=O)C1(Cc2cccc(Cl)c2)CCCN(C(=O)c2ccc(COC)s2)C1 (centres undefined)	23	?	-23%	3%	20*	-18%
O=C(Nc1ccc(S(=O)(=O)N2CCCC2)cc1)C1COc2ccccc2O1 (centres undefined)	10	-10%	26%	-11%	1	-65%
COc1cc(C(=O)N(C)C2CCCCC2)ccc1OC1CCN(C(C)=O)CC1	/	-7%	?	-14%	1	-14%
Cc1ccc2nc3c(cc(C(=O)NCC4CCCO4)c(=N)n3CC3CCCO3)c(=O)n2c1 (centres undefined)	-5	45%	54%	1%	-3	12%
COc1cc(/C=C2\SC(=S)N(N(C)c3ccccc3)C2=O)ccc1O	-3	?	-24%	-3%	2	8%
O=C(COC(=O)C1CCCC1)NCc1ccc(Cl)cc1	-5	26%	48%	5%	-3	/
COc1ccc(Cn2c(C(=O)O)c(CNCCc3ccco3)c3ccc(OC)cc32)cc1	/	/	/	45µM*	/	/
Nc1ccc2c(c1)C(=O)N(c1cccc3ccccc13)C2=O	/	6%	-27%	-18%	11	-20%
O=C(Nc1cc(Cl)cc(Cl)c1)C1CCC(=O)N1Cc1ccccc1Cl (centres undefined)	-17	9.3µM*	?	3%	-1	-1%
N/C(COc1cccc(Cl)c1)=N\NS(=O)(=O)c1ccccc1	12	-2%	13%	-2%	-4	2%
SMILES	Shiga inhibitor	Pf growth 48h	Pf growth 96h	Sm TGR block	CHX counter	NS1 inh
Cc1cc(C)c(NC(=O)CSc2ncc(S(=O)(=O)c3ccc(C(C)(C)C)cc3)c(=O)[nH]2)c(C)c1	/	/	/	4%	/	/
COc1cc(/C=C2\C(=N)N3N=CSC3=NC2=O)ccc1OS(=O)(=O)c1ccccc1	18	1%	?	-3%	16*	?
COc1ccc(/C=N/NC(=O)c2cccc(NC(=O)c3ccccc3Cl)c2)c(OC)c1	44	-5%	-9%	7%	16	/
COc1ccc(S(=O)(=O)N2CCN(C(=O)CCCN3C(=O)NC4(CCCC4)C3=O)CC2)cc1	/	-10%	?	1%	/	/
CCC(=O)Nc1ccc2c(c1)ncn2-c1ccccc1	85*	54%	16%	14%	33*	-3%
Cc1ccc(S(=O)(=O)C(C#N)=C2N(C)c3ccccc3N2C)cc1	2	18%	?	-1%	1	/

Assay outcomes: PubChem BioAssay, National Center for Advancing Translational Sciences (NCATS)
